PubChem BioAssay (NCI)
About 79,000 compounds went through this panel and 15% of them were active in at least one assay; those are over-represented in the sample as a whole. Rule as the data show it: active = growth inhibition above about 70%; inactive = the rest.

Legend:
[1] = NCI Yeast Anticancer Drug Screen. Data for the rad50 strain (AID 155);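 also: 0% = growth of vehicle-only cultures of the same strain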; conditions: S. cerevisiae rad50 strain growth inhibition; at 50.0 µM; hits give high values
Outline: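 Readout: growth inhibition relative to vehicle-treated cultures. Compound exposure was carried out in a genetically defined yeast strain deficient in DNA damage repair.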

[2] = NCI Yeast Anticancer Drug Screen. Data for the mec2-1 strain (AID 157); conditions: S. cerevisiae mec2-1 strain, at 50.0 µM, hits give high values
Outline: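 Growth inhibition is read against vehicle-treated controls after compound exposure of the mec2-1 yeast strain, which is defective in DNA damage repair or cell cycle control.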

[3] = NCI Yeast Anticancer Drug Screen. Data for the sgs1 mgt1 strain (AID 161);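 also: 0% = growth of cultures given vehicle only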; conditions: S. cerevisiae sgs1 mgt1 strain, at 50.0 µM, hits give high values
Outline: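 Compounds are added to genetically altered yeast, and growth is compared with cultures given vehicle alone to give percent inhibition.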

[4] = NCI Yeast Anticancer Drug Screen. Data for the cln2 rad14 strain (AID 165);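 also: 0% = growth equal to vehicle treated cultures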; conditions: S. cerevisiae cln2 rad14 strain, at 50.0 µM, hits give high values
Outline: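 Growth inhibition, relative to vehicle-treated controls, is the read-out. The test organism is a yeast strain with defined genetic alterations, cln2 rad14.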

[5] = NCI Yeast Anticancer Drug Screen. Data for the bub3 strain (AID 167); conditions: S. cerevisiae bub3 mutant strain, at 50.0 µM, hits give high values
Outline: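 Readout: yeast growth inhibition, expressed relative to vehicle-only wells. The test organism is a mutant strain from a panel with lesions in DNA repair or checkpoint genes.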

[6] = NCI Yeast Anticancer Drug Screen. Data for the mlh1 rad18 strain (AID 175); conditions: S. cerevisiae mlh1 rad18 strain growth inhibition; at 50.0 µM; hits give high values
Outline: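 Cells of a genetically altered yeast strain, deficient in DNA damage repair, were treated with compound. Their growth was then compared with that of vehicle-treated cultures to give inhibition.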

Measured: growth inhibition

Nc1ncnc2c1ncn2C1OC(COP(=O)(O)OP(=O)(O)OCC2OC([n+]3cccc(C=O)c3)C(O)C2O)C(O)C1O (stereo unspecified)
inactive: [1] 10.6% | [2] 4.4% | [3] 6.85% | [4] -4.1% | [5] 0.6% | [6] 12.3%

O=C(OCC(OC(=O)c1ccccc1)C1CC(C(O)C2CCCCC2)C(=O)O1)c1ccccc1 (stereo unspecified)
inactive: [1] 5.25% | [2] 22.1% | [3] 45.9% | [4] 10.2% | [5] 22.2% | [6] 30.6%

Cc1cccc(-n2c(-c3ccccc3)cs/c2=N\N=C2/CSC(=O)N2Cc2ccccc2)c1
inactive: [1] -2.95% | [2] -21.9% | [3] 22.8% | [4] -41.8% | [5] 2.45% | [6] -27.8%

CC(C)c1ccccc1NC(=O)C(=O)Cc1nc2ccccc2s1
inactive: [1] 23.2% | [2] 7.2% | [3] 19.7% | [4] -36.1% | [5] 38.3% | [6] 51.4%

O=S1(=O)OCCOS(=O)(=O)C1(I)I
inactive: [1] 11.7% | [2] -26.2% | [3] -2.35% | [4] 11.4% | [5] -9.7% | [6] 16.2%

CC(C)(C(=O)O)c1ccccc1C(=O)c1ccccc1
inactive: [1] -10.7% | [2] 12.1% | [3] 0.15% | [4] 49.3% | [5] -0.75% | [6] 14.3%

CCOC(=O)C(C)c1nc2ccc(C(F)(F)F)cc2[nH]c1=O (stereo unspecified)
inactive: [1] 2.15% | [2] 16.7% | [3] 40.4% | [4] 14.2% | [5] 43.4% | [6] 39.5%

COC1OC2COc3ccccc3OC2C2C1N2C(N)=S (stereo unspecified)
inactive: [1] 3.4% | [2] 22.5% | [3] 16.7% | [4] 1.65% | [5] 19.4% | [6] 12.9%

CC(=O)Nc1ccc2c(c1)CCCC2
inactive: [1] 5.75% | [2] -4.45% | [3] -0.8% | [4] -71.6% | [5] -2.95% | [6] -16.4%

CC(NC(=O)c1cnc2ccccc2n1)C(=O)O (stereo unspecified)
inactive: [1] -19.4% | [2] -24.4% | [3] -29.8% | [4] -16.4% | [5] 4.05% | [6] -24.8%

CC1=C/C(=N/NS(=O)(=O)c2ccc(C)cc2)CC(C)(C)C1
inactive: [1] 27.6% | [2] -3.25% | [3] 11.8% | [4] -22.3% | [5] 4.1% | [6] 13.2%

CC(C)CNC(=O)O
inactive: [1] 5.15% | [2] -7.1% | [3] -7.5% | [4] -6.15% | [5] -10.8% | [6] -4.75%

O=C1NS(=O)(=O)c2cc(Cl)ccc21
inactive: [1] -34.3% | [2] -22.1% | [3] -23.8% | [4] -18.4% | [5] -1.85% | [6] -12.8%

O=C1NC(=S)N/C1=C\c1cccs1
inactive: [1] -20.6% | [2] -7.25% | [3] 15.4% | [4] -19.9% | [5] -7.35% | [6] -44.6%

CCSC(SCC)[C@H](NC(C)=O)[C@@H](O)[C@H](O)[C@H](O)CO
inactive: [1] -6.8% | [2] -12.2% | [3] -8.85% | [4] 0.1% | [5] 2.85% | [6] -12.3%

C1CCC2C3CCC(O3)C2C1 (stereo unspecified)
inactive: [1] -4.2% | [2] 1.05% | [3] 5.4% | [4] -33.7% | [5] -39.1% | [6] 2.35%

O=C1CCCNn2c(nc3ncccc3c2=O)N1
inactive: [1] 17.3% | [2] 37% | [3] 9% | [4] -20.6% | [5] 10.1% | [6] -41.1%

Cc1cc(C)c2c(c1)CSCc1cc(C)cc(C)c1-2
inactive: [1] 15.7% | [2] -2.65% | [3] 19.1% | [4] 10% | [5] 1.05% | [6] 16.1%

Nc1[nH]c(=O)nc2c1cnn2Cc1ccccc1
inactive: [1] -0.75% | [2] -10.1% | [3] -14.2% | [4] -12.2% | [5] -2.7% | [6] -3.8%

O=C(Nc1cccc(Cl)c1)C(=O)C(C(=O)c1ccc2ccccc2c1)C1OC(=O)c2ccccc21 (stereo unspecified)
inactive: [1] 39% | [2] 18.4% | [3] 26.1% | [4] 37.2% | [5] 22.9% | [6] -9.1%

CCOC(=O)C(C#N)=C(CC)CC
inactive: [1] -4% | [2] -12.3% | [3] -9.2% | [4] -3.95% | [5] -12.1% | [6] -0.2%

CCOC(=O)CCCCCCCCCCCCCCCCC(=O)OCC
inactive: [1] 30.9% | [2] -31.9% | [3] -14.2% | [4] 19.5% | [5] 7.75% | [6] 8.9%

Cc1ccccc1OCC1COCN(Cc2ccccc2)CO1 (stereo unspecified)
inactive: [1] 18.8% | [2] 21.2% | [3] 28.1% | [4] 20.6% | [5] 6.95% | [6] 32.9%

O=c1[nH]nc(-c2ccc(Cl)cc2)c2cc(Cl)c(Cl)cc12
inactive: [1] -6.45% | [2] -11.3% | [3] -10.7% | [4] -57.9% | [5] -5.2% | [6] -20.7%

Cc1cc(Cl)ccc1NC(=O)C(=O)C(C(=O)c1ccccc1)C1OC(=O)c2ccccc21 (stereo unspecified)
inactive: [1] 20.9% | [2] -7.45% | [3] 14.2% | [4] 14.6% | [5] -3.25% | [6] -9.75%

O=C1[C@@H]2[C@@H](c3ccccc3)[C@]2(Cl)C(=O)[C@H]2[C@H](c3ccccc3)[C@@]12Cl
inactive: [1] 6.9% | [2] 4.15% | [3] 1.1% | [4] 8.75% | [5] 3.8% | [6] 32.8%

COC(=O)c1ccc(C(=O)OC)c2nc3cc(C)c(C)cc3nc12
inactive: [1] -0.7% | [2] 20.7% | [3] 0.1% | [4] -7.1% | [5] 5.35% | [6] 12%

Clc1ccc2c(c1)Cc1ccccc1-2
inactive: [1] 38.6% | [2] -6.95% | [3] 34.1% | [4] 7.5% | [5] 51.6% | [6] 22.2%

N#CC1=C(c2ccccc2)C(=C2Nc3ccccc3N2)C2S/C(=C\c3ccccc3)C(=O)N2C1=N (stereo unspecified)
inactive: [1] 21.2% | [2] -12.3% | [3] 10.4% | [4] -31.1% | [5] 4.45% | [6] 26.8%

O=C(NC1CCCCC1)C1C2CC3OC(=O)C1C3C2 (stereo unspecified)
inactive: [1] -10.8% | [2] -19.2% | [3] 37.1% | [4] -27.6% | [5] 20.5% | [6] -10.1%

O=C1CN(c2cccc(Cl)c2)C(=O)CN1/N=C/c1ccc(O)c(O)c1
inactive: [1] -29.1% | [2] 0.15% | [3] 3.45% | [4] -6.95% | [5] 46% | [6] -8.9%

COc1ccc2ccc3c(CCN(C)C#N)cc4c(c3c2c1OC(C)=O)OCO4
inactive: [1] 11.7% | [2] -2.15% | [3] -8.9% | [4] 6.6% | [5] -0.95% | [6] 0.15%

CC(O)C(c1ccc(N(C)C)cc1)c1ccc(N(C)C)cc1 (stereo unspecified)
inactive: [1] -6.25% | [2] 3.1% | [3] 2.35% | [4] -14.6% | [5] 6.05% | [6] 2.45%

Cc1c(-c2ccccc2)c2ccccc2n1C
inactive: [1] 38.1% | [2] 8.55% | [3] 10.4% | [4] 20.3% | [5] 20.6% | [6] 22.5%

COc1ccc(C(=O)c2c(C(=O)O)ccc3ccccc23)cc1
inactive: [1] 9.55% | [2] 2.25% | [3] 11.3% | [4] -39.3% | [5] 6.75% | [6] -21.5%

NC(=O)Cc1c[nH]c2ccccc12
inactive: [1] 39.7% | [2] -3.95% | [3] 14.3% | [4] -37.2% | [5] 33.4% | [6] 48.6%
